Screening results: PubChem, National Center for Advancing Translational Sciences (NCATS)
This is one part of a sample in which hits are shown more often than they occur.
TSHR antagonist – antagonists of human thyroid stimulating hormone receptor; actives 0.2% (n = 330,000); TSHR-expressing cells, TSH-stimulated cAMP HTRF, 2 h; hits give low values; AID 504810; P16473; activity change, negative = inhibition, % at 11.5 µM;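 active means activity change below a set negative limit, meaning inhibition stronger than a set level, cut at about -70% in these data; inconclusive means activity change between two set negative limits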; further: on the % scale 0 is the no-effect control and ±100 the full control effect
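TSHR-expressing cells, 200/well, pre-treated with compound, then stimulated with EC80 TSH (4nM final) for 2 hours at 37 deg C. cAMP measured by competitive HTRF: anti-cAMP cryptate antibody in lysis buffer plus cAMP-d2, read after 30 minutes at room temperature.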
RXFP1 antagonist – blocks the human relaxin receptor RXFP1 | Q9HBX9 | HEK293-RXFP1, relaxin-stimulated cAMP HTRF, 30 min; hits give low values | activity change, negative = inhibition, % at 57.5 µM | actives 0.59% (n = 350,000);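 active means activity change of -60% or lower, but not beyond a set lower limit; inconclusive means change between -60% and -40%, or beyond the set limit; inactive means change above -40%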; further: on the % scale 0 is the no-effect control and ±100 the full control effect
Target sequence (Q9HBX9 whole entry, looked up): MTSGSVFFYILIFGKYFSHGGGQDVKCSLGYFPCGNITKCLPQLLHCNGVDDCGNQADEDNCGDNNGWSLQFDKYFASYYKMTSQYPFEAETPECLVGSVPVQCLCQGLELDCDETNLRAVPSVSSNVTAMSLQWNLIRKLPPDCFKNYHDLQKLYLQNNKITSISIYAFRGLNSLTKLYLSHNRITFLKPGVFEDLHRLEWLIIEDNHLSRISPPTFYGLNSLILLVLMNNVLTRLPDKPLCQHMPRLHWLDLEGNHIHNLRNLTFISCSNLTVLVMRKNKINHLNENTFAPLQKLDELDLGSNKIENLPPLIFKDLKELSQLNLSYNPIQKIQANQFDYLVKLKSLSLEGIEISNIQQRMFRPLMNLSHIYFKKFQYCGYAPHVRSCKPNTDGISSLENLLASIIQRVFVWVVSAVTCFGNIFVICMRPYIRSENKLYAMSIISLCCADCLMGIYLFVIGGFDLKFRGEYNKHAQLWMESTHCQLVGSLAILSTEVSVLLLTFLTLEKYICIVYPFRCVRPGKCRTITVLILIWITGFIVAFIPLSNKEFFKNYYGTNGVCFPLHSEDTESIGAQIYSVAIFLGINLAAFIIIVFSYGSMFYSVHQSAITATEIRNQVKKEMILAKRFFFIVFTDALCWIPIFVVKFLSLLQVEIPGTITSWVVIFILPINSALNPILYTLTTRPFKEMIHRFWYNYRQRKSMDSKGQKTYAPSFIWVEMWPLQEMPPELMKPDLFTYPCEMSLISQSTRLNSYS
PTHR1 agonist – activates the human parathyroid hormone receptor PTHR1 | HEK293 GP2 PTHR1 cells, GloSensor cAMP luminescence, 1 h | actives 0.075% (n = 410,000) | Potency, µM (titrated, usually from 115 µM), without a hit: at the highest dose activation, actives largely listed as activators | Q03431; further: potency means the concentration at half of the fitted maximal effect; nearly all actives have a fitted effect of over 55% in size
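HEK-293-derived GP2 cells expressing PTHR1 and a GloSensor cAMP reporter, 3,000/well, plated overnight, given luciferin plus IBMX (each 0.5 mM as added) for 1 h at 37 °C, then compound for 1 h at 37 °C. Luminescence was read after 15 min at room temperature.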
HEK293 tox – cytotoxic in the GLP-1 receptor inverse agonist counter-screen; actives 0.13% (n = 410,000); HEK293 cAMP-luciferase reporter cells, luminescence, 24 h; Potency, µM (highest dose often 38.3 µM), without a hit: at the top dose activity change, negative = inhibition, hits mostly inhibitors;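 further: loss of luciferase light is scored as toxicity; potency means the concentration at half of the fitted maximal effect; on the % scale 0 is the no-effect control and ±100 the full control effect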
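Here, cytotoxicity is scored as loss of luminescence. The MLSMR collection was tested on cells seeded in medium containing 10% Nu serum, with a 24 hr compound exposure preceded by 12 hours of culture.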
RXFP1 agonist – RXFP1 (human) receptor agonism; Q9HBX9; HEK293T-RXFP1 cAMP TR-FRET, 30 min; response scale: percent of porcine relaxin response, buffer zero; Potency, µM (top dose mostly 57.5 µM), inactives show top-dose activation, usual class: activators; actives 0.3% (n = 370,000); AID 2676; further: potency means the concentration at half of the fitted maximal effect; on the % scale 0 is the no-effect control and ±100 the full control effect; nearly all actives have a fitted effect of over 60% in size
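HEK293T cells stably expressing RXFP1 were pretreated with the PDE4 inhibitor Ro 20174, exposed to compounds for 30 min at 37C, lysed, and cAMP was read by TR-FRET. Data normalized to buffer (basal) and 29 nM porcine relaxin (100%).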
NPSR antag – neuropeptide S receptor (human) antagonism, cAMP | Q6W5P4 | CHO-NPSR cells, cAMP TR-FRET, antagonist mode | Potency, µM (top dose mostly 38.3 µM), for the others: at the highest dose activity change, negative = inhibition, actives largely listed as inhibitors | actives 1% (n = 220,000) | AID 1461; further: potency means the concentration at half of the fitted maximal effect; on the % scale 0 is the no-effect control and ±100 the full control effect; nearly all actives have a fitted effect of over 50% in size
Starred values were filed as active, the others as inactive; i = inactive; ? = inconclusive; / = not tested or not shown; [ ] = remark or other dose. Unless noted, the call rests on the fitted dose curve; in most records, active means well fitted curve in the direction sought with a large enough effect; inconclusive means small, poorly fitted or top-dose-only effect, or another doubt; inactive means no such curve, though single readings can be large; an effect the other way counts as inactive or inconclusive.

SMILES	TSHR antagonist	RXFP1 antagonist	PTHR1 agonist	HEK293 tox	RXFP1 agonist	NPSR antag
COCc1cc(CN(C)C(=O)C2CCC(=O)N(Cc3cccc(OC)c3)C2)[nH]n1 (stereo not drawn)	1.5	-78.0*	-11.5%	-27.1%	-1.2%	/
CC(C)(C)OC(=O)NCCCCCNC(=O)c1nc[nH]c1C(=O)NCCCCCNC(=O)OC(C)(C)C	-41.3	/	-43.2%	-7.4%	/	/
CCOc1cccc(-c2c(C(=O)N/N=C/c3ccsc3)nnn2-c2nonc2N)c1	8.4	-61.4*	i	-10.1%	0.3%	/
COc1ccc(NCc2cc3ccc(OC)cc3n(CC(=O)Nc3ccc(C)c(C)c3)c2=O)cc1	/	/	i	-8.0%	2.1%	/
NC(=O)N=Nc1c(O)[nH]c2ccc([N+](=O)[O-])cc12	2.6	3.1	i	-17.1%	-0.5%	32.2%
N#CC(C#N)=C1C=CC=CN1/C(=C\c1ccccc1Cl)C(=O)c1ccccc1	18.8	-82.2*	-36.0%	18.2%	-0.9%	7.94µM*
Cc1ccc(NC(=O)c2sc3nc(C)nc(N4CCN(c5ccccn5)CC4)c3c2C)c(C)c1	-16.1	7.8	-14.4%	-25.3%	0.8%	12.6µM*
O=C(NC(c1ccc(F)cc1)c1ccc2ccccc2n1)C1CCN(CCOc2ccc(Cl)cc2Cl)CC1 (stereo not drawn)	/	/	i	11.2µM*	/	/
CC1=NN(c2ccccc2)C(=O)C1N=Nc1ccc(C)cc1 (stereo not drawn)	3.2	/	/	/	-0.5%	4.2%
COc1ccc(C(CCNC(C)c2ccccc2)c2ccc(F)cc2)cc1 (stereo not drawn)	-2.0	-65.7*	-30.4%	-26.3%	-1.9%	-53.5%
O=[N+]([O-])c1cc(/C=N\Nc2nc(-c3ccccc3)cs2)ccc1O	-12.3	-65.4*	-20.2%	?	2.9%	-49.0%
COc1ccc(Cl)cc1-c1n[nH]c(=S)o1	63.4	-4.5	i	2.6%	6.31µM*	6.31µM*
CC(C)Oc1ccc(C(=O)/C=C2/C(=O)Nc3ccccc32)cc1	-6.7	?	-34.3%	?	2.7%	/
O=[N+]([O-])c1nccn1CO[C@@H](CO)[C@H](O)CO	/	7.9	/	/	/	/
O=C(/C=C/NNC(=O)c1ccccc1)c1ccccc1	-7.4	-1.3	-17.4%[57.5 µM]	3.16µM*	0.3%	-18.6%[46.1 µM]
CCOC(=O)C1CCN(C(=O)Cn2nc(CC)n3c(cc4sccc43)c2=O)CC1	/	-1.4	-52.0%	-5.6%	11.6%	/
O=C(CSc1nc(-c2ccccc2F)nc2nc[nH]c12)Nc1c(Cl)cc(Cl)cc1Cl	-5.5	/	/	/	?	5.01µM*
CC(C)(C)C(=O)N1CCN(c2ccc([N+](=O)[O-])cc2-n2cccc2)CC1	-11.2	9.6	-2.7%	-11.3%	-1.8%	-58.1%
CN(C)CCCN(C(=O)c1ccc2ccccc2c1)c1nc2cc3c(cc2s1)OCO3	-2.4	-60.9*	i	?	-0.2%	/
CC(C)c1ccc(N2C=Nc3ccc(C(C)C)cc3C2)cc1	-2.7	-20.2	-48.5%	-44.8%	1.3%	7.94µM*
COc1ccc(-c2nc3ccccc3s2)cc1NC(=O)c1cccc([N+](=O)[O-])c1C	/	-1.2	-38.8%	0.8%	2.0%	/
CC(C)(Cc1c[nH]c2ccccc12)NCC(O)COc1ccccc1C#N (stereo not drawn)	/	-16.7	/	/	/	/
CCCN(CCC)C(=O)Cn1c(=O)n(-c2ccc(CC)cc2)c(=O)c2ccc(C(=O)NCCc3ccccc3)cc21	/	/	-31.5%	-2.9%	25.1µM*	/
c1ccc(-c2nnnn2-c2ccccc2)cc1	6.2	2.7	i	-2.2%	0.7%	/
CC(C)c1ccc(OCc2ccc(C(=O)N3CCCC3)o2)cc1	6.3	?	-91.7%	0.2%	-0.2%	/
SMILES	TSHR antagonist	RXFP1 antagonist	PTHR1 agonist	HEK293 tox	RXFP1 agonist	NPSR antag
Cn1c(-[n+]2c(-c3ccccc3)cc(-c3ccccc3)cc2-c2ccccc2)nc2c([N+](=O)[O-])cccc21	17.1	-10.6	-21.5%	?	1.3%	7.94µM*
CC(/C=C/c1ccco1)=N/NC(=O)c1ccccc1Cl	0.4	-6.3	-9.5%[57.5 µM]	-11.2%	3.7%	-11.6%[46.1 µM]
CCNC(=O)C1(C)CCCN1C(=O)c1ccc(C#N)cc1 (stereo not drawn)	/	/	-21.9%	1.8%	/	/
CC1CCC2(CC1)NC(=O)N(CC(=O)NC(C)c1ccc(F)c(F)c1)C2=O (stereo not drawn)	33.1	10.2	7.0%	19.5%	1.3%	/
O=C1OC2(c3ccc(O)cc3Oc3cc(O)ccc32)c2ccccc21	/	26.6	/	/	/	/
O=C(O)Cn1cc(/C=C/[N+](=O)[O-])c2ccccc21	-17.9	1.8	-25.5%	16.5%[7.66 µM]	12.6%	-47.8%
CCc1cccc(NC(=O)CCNS(=O)(=O)c2ccc3c(c2)CCN3C(C)=O)c1	/	1.6	i	0.6%	2.6%	/
CCc1ccc(-c2ccc3nnc(SCC(=O)NCC4CCCO4)n3n2)cc1 (stereo not drawn)	8.9	9.8	i	2.5%	26.3%	/
O=C(Cn1ncc(Cl)c(Cl)c1=O)c1ccc(Cl)cc1	-22.7	1.5	-18.1%	10µM*	-0.5%	-20.8%[46.1 µM]
N#CC(C#N)=c1ccc2c(c1)N1C3=C(CCCC3)CC3CCCCC31N=2 (stereo not drawn)	-9.2	6.4	-26.3%	-12.1%	-10.8%	12.6µM*
COC(=O)CCS(=O)(=O)c1nc(-c2ccccc2)cc(C(F)(F)F)n1	-35.9	1.3	-38.3%	?	0.9%	10µM*
CCn1cc(S(=O)(=O)Nc2cc(C(=O)OC)ccc2C)cn1	-10.6	-3.0	-0.8%	-10.1%	2.1%	/
O=[N+]([O-])c1cc(Br)c(O)c(/C=N/Nc2nnnn2-c2cccc3ccccc23)c1	-74.5*	39.1	-27.7%[57.5 µM]	1.2%	1.4%	?
COc1ccc2c(CSc3nc4nc(C)cc(C)n4n3)cc(=O)oc2c1	-7.8	-1.1	i	-8.1%	12.2%	?
CC(C)Oc1cccc(C(=O)Nc2ccc3oc(-c4cccc(Cl)c4)nc3c2)c1	/	-15.7	-37.9%	-0.7%	2.6%	/
CCOc1ccc(CN(C)Cc2cc(=O)oc3c(C)c(C)ccc23)cc1OC	/	-14.4	-23.1%	5.5%	/	/
O=C(Nc1ccc2oc(-c3ccc(Br)cc3)nc2c1)c1cc2ccccc2o1	/	-13.3	-8.0%	5.8%	?	/
O=C(O)c1ccccc1C(=O)c1ccc(N2CCOCC2)c([N+](=O)[O-])c1	3.4	-69.1*	i	-13.5%	-0.2%	8.5%
CC1=NN(c2ccccc2)C(=O)C1C=Nc1ccc(N(C)C)cc1 (stereo not drawn)	?	-68.9*	i	?	-6.8%	-32.3%
Cc1cccc(C(=O)Nc2sc(-c3ccccc3)cc2C(=O)O)c1	-33.8	-7.9	-46.5%	-13.0%	-1.0%	12.6µM*
